Test results as given in PubChem BioAssay (EPA / NIEHS).
The source made the active and inactive calls. How the source made its calls: active means hit-call score of the fitted dose curve at least 0.9, where 1 is the maximum; inactive means score below 0.9.

read-out: Caspase-3 (Homo sapiens) (UniProt P42574); experiment: LTEA_HepaRG_CASP3: Life Technologies and Expression Analysis (LTEA) Assay for cysteine-aspartic acid protease (CASP3) using HepaRG (AID 2283477); conditions: mRNA level, 48 h; actives raise or lower the signal
Description: LTEA_HepaRG is a cell based, multiplexed-readout assay that uses HepaRG, a human liver cell line, with measurements taken at 48 hours after chemical dosing on a 96-well plate.LTEA_HepaRG_CASP3 is one of 102 assay component(s) measured in the LTEA HepaRG cell culture assay. It is a marker of Cell proliferation, survival, death.Data from the assay component LTEA_HepaRG_CASP3 was analyzed into 1 endpoint. This assay endpoint, LTEA_HepaRG_CASP3, was analyzed with bidirectional fitting relative to DMSO as the negative control and baseline of activity. Using a type of inducible reporter, measures of mRNA induction for gain or loss-of-signal activity can be used to understand regulation of transcription factor activity. To generalize the intended target to other relatable targets, this assay endpoint is annotated to the protease intended target family, where the subfamily is cysteine protease.
A total of 1060 chemcials from the ToxCast library were tested in eight-point concentration-response experiments. Cell culture and cytotoxicity assays were conducted at Thermo Fisher Scientific's Custom Services facility (Madison, WI). A single lot of human HepaRG cells (Thermo Fisher Scientific, Frederick, MD) was used for the cell culture experiments. 96-well format collagen type I coated plates of human HepaRG cells were prepared using established methods. Briefly, cryopreserved HepaRG cells were thawed, plated at a density of approximately 100,000 cells/well in HepaRG Thaw, Plate, and General Purpose media (HPRG770, Thermo Fisher Scientific), and incubated for 48 hours. 0.5% DMSO was selected as vehicle control to balance the requisite need of DMSO in HepaRG cultures to maintain differentiation (for example, baseline metabolism, proportions of hepatocytes vs. cholangiocytes), while enabling further hepatic receptor pathway activation (for example, PXR and CAR) in response to chemical exposure. 48 hours after plating, the culture medium was replaced with HepaRG Serum-Free Incudtion Media. Cells were exposed to each test chemical in duplicate and maintained in CO2 incubators for another 48 hours. Chemical plates were thawed to room temperature and 200x concentrations of treatment groups were prepared. 8-point conentration-reponse curves were made with the highest exposure at 100 uM, followed by half-log dilutions, all in 0.5% DMSO. Each test plate contained variouse controls, induction positive controls (1mM phenobarbital), cytotoxicity positive controls ([…] aflatoxin B1), vehicle controls (0.5% DMSO), and total lysis controls (0.5% DMSO). Cell morphology images were taken using an Essen IncuCyte FLR automated microscope, with six 96-well plates imaged in about 24 minutes. Images were captured and exported and JPEG files. Spent culture media was transfered to black-well plates for the LDH assay, and remaining media was sorted at -80 C for later use. Cells were treated with RLT buffer and frozen until shipped for gene expression analysis. Total RNA was isolated from the cell suspension in 75 uL of Buffer RLT (Qiagen, Germantown, MD 20874) by Quintiles/Expression Analysis (Durham, NC) using a custom isolation procedure. Total RNA from each plate well was transferred to a preamplification plate. Fluidigm's 96.96 Dynamic ArrayTM (Fluidigm, Amsterdam, the Netherlands) technology was used for gene expression analyses by quantitative reverse transcription polymerase chain reaction (qRT-PCR, performed by Quintiles/Expression Analysis, Durham, NC)89. Standard TaqManTM Assays (Applied Biosystems/ThermoFisher Scientific, Foster City, CA) were used to assess the expression of 93 genes selected based on their selectivity and sensitivity to important hepatic receptors known to be modulated by environmental chemicals; importance in human hepatocyte functionality; and hepatotoxicity. […]

Chain of Caspase-3 (Homo sapiens) (P42574 whole entry, looked up): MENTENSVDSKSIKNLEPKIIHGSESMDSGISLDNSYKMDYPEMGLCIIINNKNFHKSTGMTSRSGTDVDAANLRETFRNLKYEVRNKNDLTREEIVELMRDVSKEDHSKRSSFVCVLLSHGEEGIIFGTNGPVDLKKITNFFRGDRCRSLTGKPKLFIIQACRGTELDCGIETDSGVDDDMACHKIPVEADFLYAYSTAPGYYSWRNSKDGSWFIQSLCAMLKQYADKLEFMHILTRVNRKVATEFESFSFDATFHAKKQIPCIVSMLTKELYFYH

SMILES	outcome
CCOS(=O)(=O)OCC	inactive
ClC(Cl)c1ccccc1	inactive
Nc1cc2c3c(c1)C(c1ccccc1)=N[C@@H](NC(=O)c1cccnc1)C(=O)N3CC2	inactive
c1cc2c3c(cccc3c1)CC2	inactive
CCC1(c2ccccc2)C(=O)N=C(O)NC1=O (stereo not given)	inactive
CCN(CC)c1ccccc1	inactive
c1ccc(OP(Oc2ccccc2)Oc2ccccc2)cc1	inactive
COCCOCCO	inactive
CC(C)(C)OOC(C)(C)C	inactive
O=[N+]([O-])c1ccccc1	inactive
CCOc1ccc(C(C)(C)COCc2cccc(Oc3ccccc3)c2)cc1	inactive
CC(Cl)(Cl)C(=O)O	inactive
CCCCCCCc1ccc(O)cc1	inactive
CCNc1nc(Cl)nc(NC(C)(C)C)n1	inactive
OCC1CO1 (stereo not given)	inactive
CCC(C)(C)c1ccc(O)cc1	inactive
CCOP(=S)(Oc1ccc([N+](=O)[O-])cc1)c1ccccc1 (stereo not given)	inactive
O=C(O)C(Cl)Cl	inactive
O=P1(N(CCCl)CCCl)NCCCO1 (stereo not given)	inactive
Cc1cccc(N)c1	inactive

SMILES	outcome
CCCCN(CCCC)SN(C)C(=O)Oc1cccc2c1OC(C)(C)C2	inactive
O=C(O)C1C(C(=O)O)C2(Cl)C(Cl)=C(Cl)C1(Cl)C2(Cl)Cl (stereo not given)	inactive
CCCCN(CCCC)N=O	inactive
c1ccc2c(c1)Nc1ccccc1S2	inactive
ClC(Cl)(Cl)c1ccccc1	inactive
Cc1ccc(N)cc1N	inactive
CCCN(CCC)c1c([N+](=O)[O-])cc(C(C)C)cc1[N+](=O)[O-]	inactive
CCOC(=O)c1ccccc1C(=O)OCC	inactive
O=[N+]([O-])c1ccc(Cl)c(Cl)c1	inactive
CCOP(=S)(OCC)SCSCC	inactive
Cc1ccc(O)cc1C	inactive
ClC1=C(Cl)C2(Cl)C3C(Cl)C(Cl)CC3C1(Cl)C2(Cl)Cl (stereo not given)	inactive
Nc1ccc2ccccc2c1	inactive
c1nc[nH]n1	inactive
CCCCc1ccccc1	inactive
O=P(Oc1ccccc1)(Oc1ccccc1)Oc1ccccc1	inactive
CC(Cc1ccc(OCC(=O)O)cc1)NCC(O)c1csc(C(F)(F)F)n1 (stereo not given)	inactive
Nc1ccc(Cl)cc1	inactive
CN(C)C(=O)Cl	inactive
CSC(C)(C)C=NO	inactive
